Consider 15 compounds from PubChem BioAssay (NCI).

Common to all, as to test: NCI-60 one-dose screen, 48 h (100 = growth as untreated, 0 = no growth, -100 = all killed)
Assay [1] concerns HT29 colon. Conditions: 10 µM unless noted.
In assay [2] the test system is SNB-75 CNS. Conditions: 10 µM unless noted.
For assay [3], the system named is SNB-19 CNS. Conditions: 10 µM unless noted.
For assay [4], the system named is U251 CNS. Conditions: 10 µM unless noted.
For assay [5], the system named is PC-3 prostate. Conditions: 10 µM unless noted.
Assay [6] deals with SK-MEL-5 melanoma. Conditions: 10 µM unless noted.
Assay [7] deals with UACC-62 melanoma. Conditions: 10 µM unless noted.
The test system of assay [8] is LOX IMVI melanoma. Conditions: 10 µM unless noted.
In assay [9] the test system is SK-MEL-2 melanoma. Conditions: 10 µM unless noted.
In assay [10] the test system is EKVX NSCLC. Conditions: 10 µM unless noted.
The test system of assay [11] is SN12C renal. Conditions: 10 µM unless noted.
Assay [12] relates to UO-31 renal. Conditions: 10 µM unless noted.
Assay [13] has as its system TK-10 renal. Conditions: 10 µM unless noted.
Assay [14] has as its system ACHN renal. Conditions: 10 µM unless noted.
Assay [15] concerns CAKI-1 renal. Conditions: 10 µM unless noted.
Assay [16] relates to A498 renal. Conditions: 10 µM unless noted.
Assay [17] deals with CCRF-CEM leukemia. Conditions: 10 µM unless noted.
In assay [18] the test system is MOLT-4 leukemia. Conditions: 10 µM unless noted.
The test system of assay [19] is SR leukemia. Conditions: 10 µM unless noted.
In assay [20] the test system is SK-MEL-28 melanoma. Conditions: 10 µM.

This is part of a sample that, as a whole, favours compounds with a hit. Of some 83,000 tested, about 20% had one in any assay.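 Treatment: one concentration, 48 hours, 96-well format. Scoring: percent growth, with anything below 10 considered active.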 Values without a mark were called inactive. Active and inactive are the calls of the source.

On to `O=C(/C=C/c1cccc(Cl)c1)OCc1ccc2cc1OCC#C/C=C\C#CCO2`, for which the growth in assay [1] is 89.3%; in [2], 80.9%; in assay [3], 93.9%; in assay [4], 102%; in assay [5], 96.2%; in assay [6], 106%. In addition, the growth was 89.2% in [7]; 88.4% in [8]; 113% in [9]; 115% in assay [10]; 95.7% in assay [11]; 80.2% in assay [12]. For the same compound, the growth was 122% in assay [13]; 99.4% in [14]; 101% in assay [15]; 76.7% in [16]; 84% in [17]; 73.2% in assay [18]. Moreover, in [19], the growth is 63%.
`O=C(Nc1ccc(Cl)cc1F)c1cc(Br)ccc1O`: the growth is 42.4% in assay [1]; -13.6% (active) in assay [2]; 20.4% in [3]; 1.1% (active) in [4]; -0.306% (active) in [5]; -87.2% (active) in assay [6]. For the same compound, the growth in assay [7] was -21.8% (active); in [20] it was 13.2%; in [9], -16.3% (active); in assay [10] it was 9.24% (active); in [11], 1.01% (active); in assay [12], 5.96% (active). The growth in assay [13] is 5.64% (active); in assay [14] it was 2.84% (active); in [15], -10.7% (active); in [16] it was -62.9% (active); in assay [17], 15.1%; in [18] it was 0.561% (active).
Turning to `Nc1cccc(Nc2cc(S(=O)(=O)O)c(N)c3c2C(=O)c2ccccc2C3=O)c1`, the growth in assay [1] is 96.3%; in assay [2] it was 82.2%; in assay [3] it was 101%; in [4] it was 95.5%; in assay [5], 100%; in [6] it was 103%. Also, the growth in assay [7] was 106%; in [8], 85%; in assay [9], 100%; in assay [10] it was 85.1%; in assay [11], 99%; in assay [12] it was 110%. For the same compound, the growth in assay [14] is 96.3%; in [15], 92.8%; in [16] it was 102%; in [17] it was 101%; in assay [18], 103%; in assay [19] it was 115%.
With `COC(=O)/C(CCC=C(C)C)=C1\[C@@H](OC(C)=O)C[C@@]2(C)[C@H]1C[C@@H](O)[C@H]1[C@@]3(C)CC[C@H](NCCCNCCCCNCCCN)[C@@H](C)[C@@H]3CC[C@@]12C`, the growth was 31.1% in assay [1]; 93.4% in [2]; 61.8% in assay [3]; 71.5% in [4]; 77.3% in assay [5]; 12.6% in assay [6]. For the same compound, the growth is 31.9% in [7]; 19.9% in assay [20]; 98.1% in assay [9]; 66.2% in assay [10]; 38.2% in assay [11]; 69.4% in [13]. Further, the growth in assay [14] was 42.4%; in assay [15], 61.9%; in assay [16], 69.1%; in assay [17], 70.6%; in assay [18], 65.4%; in [19], 42.3%.
`COc1cc(C(=O)O/N=C(\N)Cc2cccc3ccccc23)cc(OC)c1OC`: the growth was -74.3% (active) in assay [1]; -19.4% (active) in assay [2]; 68.2% in assay [3]; -67.8% (active) in assay [4]; 27.6% in assay [5]; -97.9% (active) in [6]. Moreover, the growth in [7] was -88.3% (active); in assay [8], -81.9% (active); in assay [20], -97% (active); in assay [9], -80.9% (active); in [11], 63%; in [13], -43.8% (active). Further, the growth was 42.9% in [14]; 22.9% in [15]; -5.01% (active) in assay [17]; 1.56% (active) in assay [18]; -30.4% (active) in [19].
With `COc1cc(C2C3=C(COC3=O)N(CCO)c3cc4c(cc32)CCC4)cc(OC)c1O` (stereo not drawn), the growth in [1] was 0.722% (active); in [2], 3.02% (active); in [3], 31.2%; in assay [4], 15.3%; in assay [5] it was 31.7%; in [6], 11.8%. In addition, the growth in assay [7] was 39.8%; in assay [8], 28.2%; in [9], 89%; in assay [10] it was 34.3%; in [11], 33.5%; in assay [12] it was 49.7%. Besides, the growth was 45% in [13]; 42.8% in [14]; 21.1% in assay [15]; 17.2% in [16]; 17.2% in [17]; 20.6% in assay [18].
As for `CC(C)C[C@H](C(=O)N[C@H](C(N)=O)C(C)C)N1CC=CCN(OCc2ccccc2)S1(=O)=O`, the growth was 102% [2.5 µM] in [1]; 69.7% [2.5 µM] in [2]; 94.7% [2.5 µM] in [3]; 97.1% [2.5 µM] in [4]; 98.5% [2.5 µM] in assay [5]; 106% [2.5 µM] in assay [6]. The growth is 98.8% [2.5 µM] in assay [7]; 95.7% [2.5 µM] in assay [8]; 98.9% [2.5 µM] in [9]; 114% [2.5 µM] in assay [10]; 94.9% [2.5 µM] in assay [11]; 83.6% [2.5 µM] in [12]. The growth in [14] was 97.8% [2.5 µM]; in [15] it was 99.4% [2.5 µM]; in [16] it was 108% [2.5 µM]; in assay [17], 92.4% [2.5 µM]; in [18], 82.5% [2.5 µM]; in assay [19], 93.4% [2.5 µM].
Turning to `Cc1ccc(NC2=CC(=O)C(=O)c3ccccc32)c(C)c1`, the growth in [1] is 48.4%; in assay [2] it was 35.2%; in assay [3], 28.1%; in [4], 33.3%; in assay [5], 35.4%; in assay [6] it was -97.3% (active). Besides, the growth in [7] was -59.5% (active); in assay [8], -23.2% (active); in assay [9], 76.6%; in assay [10] it was 143%; in assay [11], 44.1%; in [12] it was 71.2%. Also, the growth in [13] was 80.8%; in assay [14], 15.9%; in assay [15], 82.7%; in [16] it was 109%; in [17] it was 43.7%; in [18], 36.9%.
Regarding `O=c1c(-c2nc3ccccc3[nH]2)cc2ccccc2n1Cc1cn(Cc2ccccc2Cl)nn1`, the growth in assay [1] is 0.454% (active); in assay [2], -41.2% (active); in [3], 54.8%; in [4] it was 37.9%; in [5], 36.6%; in assay [6], 0.0348% (active). Moreover, the growth in assay [7] is 22.1%; in assay [8], 12.8%; in [20] it was 1.94% (active); in [9] it was 94.1%; in assay [11] it was 12%; in assay [13], 31%. Also, the growth in [14] was 12.2%; in [15], 77.4%; in [17], 65.2%; in [18] it was 32.5%; in assay [19], 11.5%.
Regarding `COc1cc(-c2c3c(cn2S(=O)(=O)c2ccccc2)-c2nc(N)sc2CC3)cc(OC)c1OC`, the growth in [1] is 9% (active); in [2] it was 12.1%; in [3], 29%; in assay [4] it was 25.8%; in [5] it was 41.8%; in assay [6], 14.1%. In addition, the growth in assay [7] was 51.1%; in [20], 68.6%; in assay [9], 54.3%; in assay [11], 54.1%; in [12] it was 30.5%; in assay [13] it was 53.4%. Also, the growth in assay [14] was 49.9%; in assay [15], 34.2%; in [16] it was 21.1%; in assay [17], 7.05% (active); in [18], 23.5%.
In the case of `O=C(O)CCC(=O)c1ccc(C2CCCCCC2)cc1`, the growth was 91.6% in assay [1]; 96.5% in assay [2]; 93.2% in assay [3]; 96% in assay [4]; 99.2% in [5]; 105% in [6]. The growth in assay [7] was 106%; in assay [20], 113%; in assay [9], 105%; in assay [11], 99.5%; in assay [12] it was 80.4%; in assay [13] it was 99.1%. The growth in assay [14] is 97.1%; in [15], 97.4%; in [16], 89.2%; in assay [17], 101%; in assay [18] it was 87.3%; in [19], 93.8%.
Regarding `CCOC(=O)c1sc(-c2ccc(OS(=O)(=O)c3cccs3)c(C=O)c2)nc1C`, the growth in [1] was 1.93% (active); in [2], 4.62% (active); in assay [3], 5.38% (active); in assay [4], 2.52% (active); in assay [5], 11.1%; in [6], -88.9% (active). Besides, the growth was 2.43% (active) in assay [7]; 27.4% in assay [20]; 28.6% in assay [9]; 33.6% in [10]; 1.55% (active) in assay [11]; -4.34% (active) in assay [12]. The growth in [13] is 12.2%; in [14], 0.377% (active); in assay [15], 2.41% (active); in assay [16] it was 31.4%; in assay [17], 7.57% (active); in assay [18], -7.85% (active). The growth in assay [19] was 3.44% (active).
For `O=NN(Cc1cccnc1)C(=O)NC1CCCCC1`, the growth in assay [1] was 103%; in assay [2] it was 84.7%; in [3], 102%; in [4], 97.4%; in assay [5], 98.7%; in assay [6], 102%. Besides, the growth in assay [7] was 110%; in [20], 104%; in [9] it was 119%; in assay [11], 98.9%; in [12] it was 90%; in [13] it was 114%. Also, the growth in [14] was 96.5%; in [15], 93.9%; in assay [16], 103%; in [17] it was 102%; in assay [18], 111%.
For `COc1ccccc1N1CCN(C(CNS(=O)(=O)c2ccc(Cl)cc2)c2cccnc2)CC1` (stereo not drawn), the growth was 45.3% in assay [1]; 91.4% in assay [2]; 107% in assay [3]; 61.7% in assay [4]; 48.9% in [5]; 90.2% in [6]. In addition, the growth in assay [7] is 100%; in assay [20], 85.2%; in assay [9], 120%; in assay [11], 90.8%; in assay [12], 111%; in [13], 111%. Also, the growth was 103% in assay [14]; 104% in [15]; 56.7% in assay [16]; 55.5% in assay [17]; 46.7% in assay [18]; 49.5% in assay [19].
In the case of `C1CCN(c2nc(N3CCCCC3)nc(N3CCOCC3)n2)CC1`, the growth in [1] is 88.2%; in assay [2], 81%; in assay [3], 96.1%; in assay [4], 101%; in [5], 104%; in assay [6], 101%. Besides, the growth in assay [7] was 93%; in assay [8] it was 98.7%; in assay [10] it was 85.4%; in assay [11], 96.5%; in [12], 99.5%; in assay [13], 92.1%. Further, the growth in [14] was 116%; in assay [15], 85.6%; in assay [16] it was 109%; in [17], 92.6%; in [18], 81.5%; in [19], 89.4%.
